In the supplement of paper PMC10849652:
About 8,800 targets were measured; listed, in parts, are those with a hit and a random draw of the rest. About 0.5% of all pairs of compound and target were hits. Unmarked numbers belong to inactive results.

Tests used:
Test in all cases: log2 fold change, soluble protein after heating vs DMSO (PISA); higher = thermal stabilisation; K562 lysate, 10 uM; active = over 0.2 and 3.5 SD of the protein, either way, in both replicates (recomputed)
[1] = compound: C#Cc1cccc(Nc2ncnc3cc(OCCOC)c(OCCOC)cc23)c1 [erlotinib]
Procedure, shortened: (§1)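 Values give the log-two fold change in thermal stability against solvent controls, from duplicates. Crude K562 extract at 1 mg/mL protein, made by dounce homogenisation in PBS pH 7.4 with 1 mM MgCl2, was treated with 10 μM compound for 30 min. After 3 min heating across 48°C-58°C, aliquots were pooled, adjusted to 0.5% NP-40 at 4°C and centrifuged at 21,000xg for 90 min. The supernatant was measured by TMTpro 16plex LC-MS/MS with channel sums equalised.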

[2] = compound: C/C(=N\NC(=O)C1=CC(=CC=C1)S(=O)(=O)N2CCOCC2)/C3=C(C=CC(=C3)Cl)O
Procedure, shortened: as §1

[3] = compound: C1=CC(=CC=C1C2=NC3=C(N2)C=C(C=C3)C(=O)N)OC4=CC=C(C=C4)Cl
Procedure, shortened: as §1

[4] = compound: C1=CC2=C(C=CC(=C2)/C=C\3/C(=O)NC(=NCC4=CC=CS4)S3)N=C1
Procedure, shortened: as §1

[5] = compound: C1=CC2=NC=CN=C2C=C1/C=C/3\C(=O)NC(=O)S3
Procedure, shortened: as §1

[6] = compound: C1=CC=C(C=C1)C2=NC(=C(N2)C3=CC=NC=C3)C4=CC(=C(C=C4)Cl)O
Procedure, shortened: as §1

[7] = compound: C1=CC=C2C(=C1)C3=NNC4=CC=CC(=C43)C2=O
Procedure, shortened: as §1

[8] = compound: C1CCN(C1)C(=O)NC2=CC=CC(=C2)NC3=NC=C(C(=N3)NCCC4=CN=CN4)Br
Procedure, shortened: as §1

[9] = compound: C1CN(CCC1(CC2=CC=C(C=C2)Cl)N)C3=NC=NC4=C3C=CN4
Procedure, shortened: as §1

[10] = compound: C1COCCN1CCN2C3=CC=CC=C3N=C2NC(=O)C4=CC(=CC=C4)[N+](=O)[O-] [IRAK-1-4 Inhibitor I]
Procedure, shortened: as §1

Chain of UniProt P53814 (P53814 whole entry, looked up): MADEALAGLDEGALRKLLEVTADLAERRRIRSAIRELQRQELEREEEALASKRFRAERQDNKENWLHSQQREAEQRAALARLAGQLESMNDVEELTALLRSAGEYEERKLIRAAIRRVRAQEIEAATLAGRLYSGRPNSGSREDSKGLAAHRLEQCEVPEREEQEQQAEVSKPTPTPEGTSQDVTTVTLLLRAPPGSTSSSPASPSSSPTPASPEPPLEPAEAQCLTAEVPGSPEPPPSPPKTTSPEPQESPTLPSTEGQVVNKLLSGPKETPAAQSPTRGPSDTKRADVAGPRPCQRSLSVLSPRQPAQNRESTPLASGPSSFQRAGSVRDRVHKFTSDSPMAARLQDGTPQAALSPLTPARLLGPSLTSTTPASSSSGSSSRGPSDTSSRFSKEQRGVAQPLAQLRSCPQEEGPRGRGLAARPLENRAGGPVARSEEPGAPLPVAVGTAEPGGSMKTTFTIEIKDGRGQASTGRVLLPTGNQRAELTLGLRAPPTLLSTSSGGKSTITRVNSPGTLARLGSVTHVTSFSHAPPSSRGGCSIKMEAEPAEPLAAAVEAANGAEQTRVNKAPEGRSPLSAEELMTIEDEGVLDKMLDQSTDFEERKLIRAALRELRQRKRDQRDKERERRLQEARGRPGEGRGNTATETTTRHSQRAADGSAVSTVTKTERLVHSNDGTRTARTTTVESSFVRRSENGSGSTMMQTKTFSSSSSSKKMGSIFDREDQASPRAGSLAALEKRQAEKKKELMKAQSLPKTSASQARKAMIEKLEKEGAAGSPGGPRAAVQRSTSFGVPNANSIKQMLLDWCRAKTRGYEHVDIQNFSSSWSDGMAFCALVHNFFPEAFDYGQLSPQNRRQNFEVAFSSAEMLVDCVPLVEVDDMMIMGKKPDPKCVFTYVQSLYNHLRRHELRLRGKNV
Chain of UniProt Q9HBR0 (Q9HBR0 whole entry, looked up): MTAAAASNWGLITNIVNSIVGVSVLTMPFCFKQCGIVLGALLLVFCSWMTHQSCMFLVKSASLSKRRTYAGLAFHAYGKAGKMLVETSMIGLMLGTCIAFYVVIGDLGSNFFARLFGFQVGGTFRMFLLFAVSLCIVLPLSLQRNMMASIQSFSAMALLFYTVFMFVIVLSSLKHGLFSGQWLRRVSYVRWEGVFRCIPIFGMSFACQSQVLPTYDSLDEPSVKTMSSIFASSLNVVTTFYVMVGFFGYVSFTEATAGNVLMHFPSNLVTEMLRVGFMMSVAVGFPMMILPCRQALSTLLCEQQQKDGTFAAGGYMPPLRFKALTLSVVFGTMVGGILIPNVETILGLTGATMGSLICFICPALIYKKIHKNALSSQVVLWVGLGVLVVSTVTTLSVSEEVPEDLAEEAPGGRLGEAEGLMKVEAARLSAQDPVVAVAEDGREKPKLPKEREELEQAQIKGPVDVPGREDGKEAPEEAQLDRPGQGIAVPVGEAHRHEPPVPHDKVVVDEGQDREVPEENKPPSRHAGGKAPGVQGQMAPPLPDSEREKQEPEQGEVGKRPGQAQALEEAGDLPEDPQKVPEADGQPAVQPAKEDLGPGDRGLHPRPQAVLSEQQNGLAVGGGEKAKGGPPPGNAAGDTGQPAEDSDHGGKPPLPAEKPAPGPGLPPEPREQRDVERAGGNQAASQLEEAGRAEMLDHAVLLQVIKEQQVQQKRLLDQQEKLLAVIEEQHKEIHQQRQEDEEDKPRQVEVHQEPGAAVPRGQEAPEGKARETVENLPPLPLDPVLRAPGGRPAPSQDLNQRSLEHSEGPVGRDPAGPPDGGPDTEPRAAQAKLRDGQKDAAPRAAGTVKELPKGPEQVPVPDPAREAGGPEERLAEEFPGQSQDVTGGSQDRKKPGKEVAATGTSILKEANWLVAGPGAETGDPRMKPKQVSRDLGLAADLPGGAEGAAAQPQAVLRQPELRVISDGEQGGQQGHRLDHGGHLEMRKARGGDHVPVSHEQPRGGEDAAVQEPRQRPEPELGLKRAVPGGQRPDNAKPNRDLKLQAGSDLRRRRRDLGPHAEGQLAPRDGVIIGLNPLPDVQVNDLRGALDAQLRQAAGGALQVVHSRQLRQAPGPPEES
Chain of UniProt Q96H78 (Q96H78 whole entry, looked up): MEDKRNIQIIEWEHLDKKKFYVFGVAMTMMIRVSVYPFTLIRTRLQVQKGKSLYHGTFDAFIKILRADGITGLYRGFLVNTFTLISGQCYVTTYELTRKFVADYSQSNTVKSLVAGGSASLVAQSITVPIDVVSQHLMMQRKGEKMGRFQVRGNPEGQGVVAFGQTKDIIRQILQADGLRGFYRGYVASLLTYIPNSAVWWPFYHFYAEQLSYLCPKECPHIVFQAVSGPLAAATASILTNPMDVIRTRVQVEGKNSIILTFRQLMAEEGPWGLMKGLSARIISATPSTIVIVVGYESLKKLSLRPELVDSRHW
Chain of UniProt P62318 (P62318 whole entry, looked up): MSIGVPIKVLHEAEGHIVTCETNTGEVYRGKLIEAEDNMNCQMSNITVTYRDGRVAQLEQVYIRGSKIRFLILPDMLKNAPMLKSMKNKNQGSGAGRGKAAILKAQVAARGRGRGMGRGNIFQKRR
Chain of UniProt P62306 (P62306 whole entry, looked up): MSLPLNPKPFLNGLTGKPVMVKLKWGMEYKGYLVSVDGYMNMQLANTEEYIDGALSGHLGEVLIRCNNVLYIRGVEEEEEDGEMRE
Chain of UniProt P61011 (P61011 whole entry, looked up): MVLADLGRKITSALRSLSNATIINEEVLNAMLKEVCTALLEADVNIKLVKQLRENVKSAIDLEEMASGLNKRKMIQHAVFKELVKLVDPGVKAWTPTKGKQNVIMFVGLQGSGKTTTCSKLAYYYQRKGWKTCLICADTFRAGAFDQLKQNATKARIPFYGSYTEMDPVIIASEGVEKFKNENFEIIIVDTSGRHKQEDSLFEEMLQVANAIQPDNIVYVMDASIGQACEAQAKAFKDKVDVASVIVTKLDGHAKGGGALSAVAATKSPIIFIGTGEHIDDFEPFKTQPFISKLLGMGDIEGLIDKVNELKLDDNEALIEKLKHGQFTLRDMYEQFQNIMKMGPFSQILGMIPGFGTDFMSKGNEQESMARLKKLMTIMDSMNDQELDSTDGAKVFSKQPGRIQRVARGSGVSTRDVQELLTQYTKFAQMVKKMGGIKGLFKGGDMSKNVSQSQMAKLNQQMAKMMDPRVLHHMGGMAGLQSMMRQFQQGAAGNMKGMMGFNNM
Chain of UniProt Q8NEM2 (Q8NEM2 whole entry, looked up): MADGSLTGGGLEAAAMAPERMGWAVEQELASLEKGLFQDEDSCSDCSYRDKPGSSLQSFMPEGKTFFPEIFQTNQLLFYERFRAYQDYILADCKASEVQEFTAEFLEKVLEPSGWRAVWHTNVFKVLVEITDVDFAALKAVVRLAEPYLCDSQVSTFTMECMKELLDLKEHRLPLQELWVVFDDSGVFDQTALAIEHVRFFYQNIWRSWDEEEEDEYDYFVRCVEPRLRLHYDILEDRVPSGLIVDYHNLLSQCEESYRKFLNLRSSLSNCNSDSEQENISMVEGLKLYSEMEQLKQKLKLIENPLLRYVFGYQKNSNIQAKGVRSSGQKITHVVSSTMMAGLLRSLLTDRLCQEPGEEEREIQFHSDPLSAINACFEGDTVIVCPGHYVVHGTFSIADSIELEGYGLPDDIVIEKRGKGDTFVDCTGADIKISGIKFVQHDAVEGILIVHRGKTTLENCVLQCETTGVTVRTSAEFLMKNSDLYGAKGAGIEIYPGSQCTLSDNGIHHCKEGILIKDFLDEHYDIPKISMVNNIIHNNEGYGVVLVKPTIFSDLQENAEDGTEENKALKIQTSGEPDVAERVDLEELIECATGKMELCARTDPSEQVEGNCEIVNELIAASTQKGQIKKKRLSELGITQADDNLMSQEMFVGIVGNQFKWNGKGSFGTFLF
Chain of UniProt P35270 (P35270 whole entry, looked up): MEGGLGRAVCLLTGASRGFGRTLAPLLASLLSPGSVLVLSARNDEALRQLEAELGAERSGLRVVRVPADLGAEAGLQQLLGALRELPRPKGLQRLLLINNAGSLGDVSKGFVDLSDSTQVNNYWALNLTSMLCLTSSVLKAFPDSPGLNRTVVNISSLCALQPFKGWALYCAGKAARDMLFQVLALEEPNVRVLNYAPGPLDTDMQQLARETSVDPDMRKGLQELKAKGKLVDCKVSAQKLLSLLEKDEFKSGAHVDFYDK
Chain of UniProt Q96DI7 (Q96DI7 whole entry, looked up): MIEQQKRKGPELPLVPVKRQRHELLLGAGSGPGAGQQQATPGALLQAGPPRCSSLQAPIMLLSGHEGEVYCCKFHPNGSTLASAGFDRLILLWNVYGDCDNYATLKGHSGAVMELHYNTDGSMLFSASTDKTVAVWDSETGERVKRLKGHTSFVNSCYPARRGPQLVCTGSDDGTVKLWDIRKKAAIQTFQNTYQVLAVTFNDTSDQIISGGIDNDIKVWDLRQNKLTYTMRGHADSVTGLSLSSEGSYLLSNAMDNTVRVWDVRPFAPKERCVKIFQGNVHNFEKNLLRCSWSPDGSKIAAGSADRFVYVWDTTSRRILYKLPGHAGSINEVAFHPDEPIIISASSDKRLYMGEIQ
Chain of UniProt Q9H668 (Q9H668 whole entry, looked up): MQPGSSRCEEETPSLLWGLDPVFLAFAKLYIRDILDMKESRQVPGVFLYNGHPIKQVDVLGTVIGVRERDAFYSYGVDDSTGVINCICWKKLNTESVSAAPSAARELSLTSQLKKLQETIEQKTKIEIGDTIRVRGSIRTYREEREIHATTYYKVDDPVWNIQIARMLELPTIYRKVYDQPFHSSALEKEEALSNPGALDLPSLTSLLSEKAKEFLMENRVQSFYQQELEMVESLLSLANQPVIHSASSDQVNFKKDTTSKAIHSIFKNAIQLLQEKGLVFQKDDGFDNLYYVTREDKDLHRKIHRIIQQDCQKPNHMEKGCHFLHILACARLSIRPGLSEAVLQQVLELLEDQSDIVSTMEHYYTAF
Chain of UniProt O00161 (O00161 whole entry, looked up): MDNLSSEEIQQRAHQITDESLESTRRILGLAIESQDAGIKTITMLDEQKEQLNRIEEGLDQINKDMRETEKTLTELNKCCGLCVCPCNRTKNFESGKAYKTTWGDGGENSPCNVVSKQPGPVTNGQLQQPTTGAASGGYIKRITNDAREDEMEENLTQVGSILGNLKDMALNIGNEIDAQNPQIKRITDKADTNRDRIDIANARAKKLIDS

Target	log2 fold change [1]	log2 fold change [2]	log2 fold change [3]	log2 fold change [4]	log2 fold change [5]	log2 fold change [6]	log2 fold change [7]	log2 fold change [8]	log2 fold change [9]	log2 fold change [10]
SMTN isoform 6 (UniProt P53814)	-0.033	0.081	-0.01	0.035	0.006	0.021	0.005	-0.018	0.015	0.058
STAT2 (UniProt P52630)	-0.009	0.033	-0.102	-0.01	0.034	0.003	-0.032	0.002	0.018	-0.018
SQLE (UniProt Q14534)	-0.025	0.056	0.019	-0.03	-0.028	0.007	0.074	-0.019	-0.084	0.023
SSNA1 (UniProt O43805)	-0.004	-0.04	-0.013	0.07	-0.036	0.04	-0.03	-0.002	0.066	0.018
SLC38A10 (UniProt Q9HBR0)	0.007	-0.128	-0.006	-0.065	-0.009	0.02	-0.127	0	0.016	0.047
TANK (UniProt Q92844)	0	-0.089	-0.015	-0.069	0.003	0.025	0.089	0.082	0	0.028
SF3B6 (UniProt Q9Y3B4)	0.011	0.047	0	0.001	0.043	0.034	0.044	0.004	-0.034	-0.024
SNAP23 (UniProt O00161)	-0.01	0.037	-0.025	0.047	0.02	0.039	0.022	0.018	0.03	0.038
SLU7 (UniProt O95391)	-0.02	-0.086	-0.021	0.09	-0.026	0.021	0.036	-0.096	-0.041	-0.07
TAF9 (UniProt Q16594)	0.022	0.009	0.081	0.056	0.002	0.013	-0.052	-0.08	0.084	0.032
SNRNP40 (UniProt Q96DI7)	0.025	0.046	-0.03	-0.031	-0.031	0.009	0.011	0.02	-0.004	0.01
SLC25A44 (UniProt Q96H78)	0.117	-0.275	0.055	-0.018	0.025	-0.064	0.145	-0.039	0.037	-0.053
SNRPD3 (UniProt P62318)	0.017	0.021	0.016	-0.057	0.013	-0.013	0.033	0.019	0.044	0.026
STN1 (UniProt Q9H668)	-0.126	0.049	0.142	0.075	-0.098	0.019	-0.061	-0.045	0.043	0.034
SMC2 (UniProt O95347)	-0.001	-0.011	-0.011	0.001	0.012	0.013	-0.036	0.003	-0.008	-0.019
SSB (UniProt P05455)	-0.008	0.007	-0.014	-0.025	-0.009	0.001	-0.015	0.013	0.002	-0.011
SYPL1 (UniProt Q16563)	0.026	-0.017	-0.014	0.016	0.04	0.025	0.002	0.014	0.002	0.032
SPAG5 (UniProt Q96R06)	0.013	0.012	-0.054	0.003	-0.008	0.014	0.018	-0.009	-0.011	0
SMARCA4 (UniProt P51532)	-0.01	-0.018	-0.021	0.011	-0.001	-0.003	-0.017	-0.003	-0.024	-0.025
SLC25A25 isoform 3 (UniProt Q6KCM7)	-0.029	0.054	-0.038	0.039	-0.003	-0.027	0.01	0.011	-0.026	-0.041
SP1 (UniProt P08047)	-0.012	-0.04	0.053	0.093	-0.047	0.007	0.04	0.004	0.013	0.034
SSB (UniProt E7ERC4)	-0.03	0.071	-0.063	0	0.02	0.015	-0.142	0.089	0.01	-0.043
STK24 (UniProt B4DR80)	0.019	0.02	0.018	-0.04	-0.003	-0.004	0.198	0.045	0.013	-0.007
SMARCAD1 isoform 2 (UniProt Q9H4L7)	0	0.022	-0.039	0.023	-0.019	0.041	-0.052	-0.051	0.003	-0.006
SRPK1 (UniProt Q96SB4)	0.015	-0.04	0.121	0.016	0.003	0.05	0.017	-0.01	0.007	0.019
SNRPF (UniProt P62306)	-0.029	-0.07	0.081	-0.017	-0.065	0.028	-0.034	-0.018	0.001	0.007
SHCBP1 (UniProt Q8NEM2)	0.034	0.01	-0.035	-0.023	0.007	0.032	0.005	0.014	-0.014	0.018
SPR (UniProt P35270)	-0.027	0.014	-0.021	0.056	0.049	1.04 (active)	0.013	0.008	-0.041	0.049
SMN1 (UniProt Q16637)	0.038	0.009	0.042	-0.075	-0.055	0.096	-0.068	-0.046	-0.104	0.02
SRP54 (UniProt P61011)	-0.026	0.017	0.035	0.023	-0.043	0.005	-0.039	-0.047	-0.003	-0.014
